Consider 10 compounds from PubChem BioAssay (Tox21).

Assay [1] can be described thus: qHTS assay to identify small molecule agonists of the RXR signaling pathway - cell viability counter screen (AID 1159529).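 Note: HEK 293T cells carrying an RXR-alpha UAS beta-lactamase reporter; nearly all actives have a fitted effect of over 50% in size.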 Summed up: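 RXR-alpha-UAS-bla HEK 293T cells in medium with 2% charcoal-stripped FBS were preincubated 5 hr, then exposed to compounds for 16 hr at 37 C. Viability was read as CellTiter-Glo luminescence after 30 min at room temperature.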
For orientation: In qHTS, concentration-response curves come from the screen itself.

The nature of assay [2]: qHTS assay to identify small molecule antagonists of the retinoid acid receptor (RAR) signaling pathway - cell viability counter screen (AID 1159551). Note: nearly all actives have a fitted effect of over 35% in size. The procedure, abridged:
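C3RL4 cells were seeded overnight at 37 C, then treated with compounds plus 1 uM (final) retinol for 6 h at 37 C. Viability was read as ATP by CellTiter-Glo luminescence after 30 min at room temperature.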

Assay [3] is described as follows: qHTS assay to identify small molecule antagonists of the retinoic acid receptor (RAR) signaling pathway (AID 1159552; note: nearly all actives have a fitted effect of over 50% in size). The procedure, abridged: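 RARE-luc C3RL4 cells; cpds + 1 uM (final) retinol, 6 hr, 37 C/5% CO2; luciferase reagent, 30 min RT, luminescence readout. Inhibitors of retinol-driven signal scored.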
Assay [4] is described as follows: qHTS assay to identify small molecule agonists of the retinoic acid receptor (RAR) signaling pathway (AID 1159553). Note: potency is the fitted concentration of half-maximal effect. To be noted: C3RL4 RARE luciferase reporter, agonist, 6 h; activation: at 73.3 µM (top of the series) unless noted. The procedure, abridged:
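C3RL4 cells carrying a RARE luciferase reporter were plated overnight at 37 C, then exposed to compounds in DMSO for 6 hr at 37 C and 5% CO2. Luminescence was read 30 min after luciferase reagent addition at room temperature.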

Assay [5] can be described thus: qHTS assay to identify small molecule antagonists of the estrogen related receptor (ERR) signaling pathway from Tox21 library - cell viability counter screen (AID 1224834). Note: nearly all actives have a fitted effect of over 30% in size. Summed up:
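ERR reporter cells were plated 6 h before compound addition, then exposed to test compounds in DMSO for 17.5 h at 37 C. Viability was read as CellTiter-Fluor fluorescence after a 30-minute incubation at 37 C.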

Assay [6] concerns the target Luciferin 4-monooxygenase (Photinus pyralis) (UniProt P08659). As to the kind of experiment: qHTS assay to identify small molecule inhibitors of firefly luciferase (AID 1224835). Note: nearly all actives have a fitted effect of over 25% in size. Note: potency is the fitted concentration of half-maximal effect. The procedure, abridged:
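Quantitative HTS format; KM concentrations of both substrates. Purified P. pyralis FLuc activity quantified from luminescence images.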

Assay [7] is described as follows: qHTS assay to identify small molecule agonists of the constitutive androstane receptor (CAR) signaling pathway - cell viability counter screen (AID 1224836). Note: nearly all actives have a fitted effect of over 45% in size. Summed up:
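HepG2 cells stably carrying hCAR and a CYP2B6-2.2kb reporter were plated 4 h, then given compounds at 15 concentrations plus PK11195 (final 0.75 uM). After 23 h at 37 C, viability was read by CellTiter-Fluor fluorescence.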

Assay [8] in a line: qHTS assay to identify small molecule antagonists of the constitutive androstane receptor (CAR) signaling pathway - cell viability counter screen (AID 1224837). Note: nearly all actives have a fitted effect of over 45% in size. Summed up:
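HepG2 cells stably expressing hCAR and a CYP2B6-2.2kb reporter were plated and pre-incubated 4 hr at 37 C/5% CO2, then given compounds at 15 concentrations plus 50 nM CITCO (final). After 23 hr, viability was read by CellTiter-Fluor fluorescence.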

In assay [9] the target is Nuclear receptor subfamily 1 group I member 3 (Homo sapiens) (UniProt Q14994). As to the kind of experiment: qHTS assay to identify small molecule antagonists of the constitutive androstane receptor (CAR) signaling pathway (AID 1224838). Note: nearly all actives have a fitted effect of over 40% in size. The procedure, abridged: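 HepG2 cells stably co-transfected with hCAR and a CYP2B6-2.2kb luciferase reporter were seeded 4 h before compound addition at 15 concentrations. Cells were stimulated with 50 nM CITCO (final) for 24 h at 37 C; luciferase luminescence was then read.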

Assay [10] shares this target. The assay is described as follows: qHTS assay to identify small molecule agonists of the constitutive androstane receptor (CAR) signaling pathway (AID 1224839). Note: nearly all actives have a fitted effect of over 15% in size. Summed up: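 HepG2 cells stably expressing hCAR and a CYP2B6-2.2kb luciferase reporter were treated with compounds at 15 concentrations plus 0.75 uM PK11195 (final) for 24 h at 37 C; luminescence was read after ONE-Glo addition.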

Assay [11] can be described thus: qHTS assay to identify small molecule antagonists of the estrogen related receptor signaling pathway with the pleiotropic PPARgamma coactivator (PGC) from Tox21 10K library - cell viability counter screen (AID 1224840; active = well fitted cell-killing curve with a large enough effect in the repeat runs, not every such curve was filed as active; note: nearly all actives have a fitted effect of over 40% in size). The procedure, abridged: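 PGC/ERR cells were seeded at 2,000 cells/well and left 6 hours at 37 C/5% CO2 before pin-tool addition of compounds in DMSO. After 17.5 hours at 37 C, CellTiter-Fluor was added and fluorescence read 30 minutes later.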

Assay [12] is described as follows: qHTS assay to identify small molecule antagonists of the estrogen related receptor signaling pathway with the pleiotropic PPARgamma coactivator (PGC) from Tox21 10K library (AID 1224841; call rule not given here; note: actives are mostly falling curves and most rising ones were filed inactive; nearly all actives have a fitted effect of over 50% in size). The procedure, abridged:
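PGC/ERR reporter cells were seeded at 2,000 cells/well and held 6 hours at 37 C/5% CO2 before pin-tool addition of compounds in DMSO. After 18 hours at 37 C, One-Glo was added and luminescence read after 30 minutes at room temperature.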

A short description of assay [13]: qHTS assay to identify small molecule agonists of the estrogen related receptor signaling pathway with the pleiotropic PPARgamma coactivator (PGC) from Tox21 10K library (AID 1224842). Note: nearly all actives have a fitted effect of over 15% in size. Summed up: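 PGC/ERR reporter cells (NTP line) were seeded 2,000 per well, rested 6 h at 37 C/5% CO2, then pin-dosed with compounds in DMSO for 18 h at 37 C; luciferase read by One-Glo luminescence after 30 min at room temperature.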

Assay [14] addresses Thyrotropin receptor (Homo sapiens) (UniProt P16473). As to the kind of experiment: qHTS assay to identify small molecule agonists of the thyroid stimulating hormone receptor (TSHR) signaling pathway (AID 1224843; calls by dose curve; note: nearly all actives have a fitted effect of over 45% in size). The procedure, abridged:
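TSHR-expressing HEK293 cells (800 per well) were exposed to compounds for 30 min at room temperature. cAMP was then detected by HTRF competition with cAMP-d2 and anti-cAMP cryptate, read after 1 h at room temperature. Fifteen concentrations, triplicate.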

Assay [15] can be described thus: qHTS assay to identify small molecule antagonists of the estrogen related receptor (ERR) signaling pathway - cell viability counter screen (AID 1224818).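 Note: viability measured after 17.5 h of compound exposure.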 The procedure, abridged:
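ERR reporter cells plated 6 h at 37 C/5% CO2, then compounds in DMSO pin-transferred and incubated 17.5 h at 37 C. Viability read as CellTiter-Fluor fluorescence after 30 min at 37 C.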

Assay [16] in a line: qHTS assay to identify small molecule agonists of the estrogen related receptor (ERR) signaling pathway (AID 1224820). The procedure, abridged: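 ERR reporter cells (NTP line) plated 2,000/well, incubated 6 h at 37 C/5% CO2, then pinned with compounds in DMSO and held 18 h at 37 C. One-Glo added; luminescence read after 30 min at room temperature.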
Assay [17] has as its system estrogen-related receptor alpha (ERRalpha) with PGC-1alpha coactivator, human. The assay is described as follows: qHTS assay to identify small molecule antagonists of the estrogen related receptor signaling pathway with the pleiotropic PPARgamma coactivator (PGC) (AID 1224821; calls by dose curve;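 note: lower luminescence signal means antagonism of PGC/ERR signalling; nearly all actives have a fitted effect of over 50% in size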). Summed up: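 Cells engineered for PGC/ERR signalling (line from NTP) were plated 6 h at 37 C/5% CO2, then exposed to DMSO-dissolved compound for 18 h at 37 C. Luciferase activity was read by One-Glo luminescence after 30 min at room temperature.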

Assay [18] in a line: qHTS assay to identify small molecule antagonists of the estrogen related receptor signaling pathway with the pleiotropic PPARgamma coactivator (PGC) cell viability counter screen (AID 1224822). The procedure, abridged:
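PGC/ERR cells were seeded at 2,000 cells/well, rested 6 h at 37 C/5% CO2, then given compounds in DMSO by pin tool and incubated 17.5 h at 37 C. Viability came from CellTiter-Fluor fluorescence after 30 min.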

Molecules are shown by their SMILES. Values joined by “and” are separate entries in the source; they are usually repeats but may differ in a detail not shown here. Equal entries are not always repeated. Inconclusive results are not listed. Where a structure was tested more than once in an assay, its records may differ in their call. Active and inactive are the calls of the source. Unless noted, calls come from the whole dose curve; as a rule, active = well fitted curve in the direction sought with a large enough effect in the repeat runs; inconclusive = weak or mixed curves; inactive = no such curve, though single readings can be large; an effect the other way counts as inactive or inconclusive.

Sequence of Thyrotropin receptor (Homo sapiens) (P16473 whole entry, looked up): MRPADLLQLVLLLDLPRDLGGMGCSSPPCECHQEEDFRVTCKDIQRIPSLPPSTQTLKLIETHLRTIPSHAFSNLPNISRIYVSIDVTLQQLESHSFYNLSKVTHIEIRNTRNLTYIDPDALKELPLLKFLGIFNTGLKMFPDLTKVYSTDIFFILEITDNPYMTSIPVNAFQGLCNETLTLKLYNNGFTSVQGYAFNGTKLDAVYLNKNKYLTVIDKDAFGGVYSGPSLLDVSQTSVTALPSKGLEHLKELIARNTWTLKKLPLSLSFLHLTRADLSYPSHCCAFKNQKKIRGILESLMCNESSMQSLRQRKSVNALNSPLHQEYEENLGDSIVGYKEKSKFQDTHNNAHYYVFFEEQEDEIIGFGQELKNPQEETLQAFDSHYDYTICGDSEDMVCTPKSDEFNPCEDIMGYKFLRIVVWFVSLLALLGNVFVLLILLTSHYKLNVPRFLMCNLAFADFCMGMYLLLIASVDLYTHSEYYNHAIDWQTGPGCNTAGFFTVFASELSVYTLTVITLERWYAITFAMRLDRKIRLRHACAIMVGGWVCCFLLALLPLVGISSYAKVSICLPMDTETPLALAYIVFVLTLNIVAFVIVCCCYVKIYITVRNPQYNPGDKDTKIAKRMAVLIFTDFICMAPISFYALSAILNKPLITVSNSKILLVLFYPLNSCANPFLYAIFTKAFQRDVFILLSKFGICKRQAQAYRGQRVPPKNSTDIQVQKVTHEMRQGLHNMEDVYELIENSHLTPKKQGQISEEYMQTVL
Sequence of Luciferin 4-monooxygenase (Photinus pyralis) (P08659 whole entry, looked up): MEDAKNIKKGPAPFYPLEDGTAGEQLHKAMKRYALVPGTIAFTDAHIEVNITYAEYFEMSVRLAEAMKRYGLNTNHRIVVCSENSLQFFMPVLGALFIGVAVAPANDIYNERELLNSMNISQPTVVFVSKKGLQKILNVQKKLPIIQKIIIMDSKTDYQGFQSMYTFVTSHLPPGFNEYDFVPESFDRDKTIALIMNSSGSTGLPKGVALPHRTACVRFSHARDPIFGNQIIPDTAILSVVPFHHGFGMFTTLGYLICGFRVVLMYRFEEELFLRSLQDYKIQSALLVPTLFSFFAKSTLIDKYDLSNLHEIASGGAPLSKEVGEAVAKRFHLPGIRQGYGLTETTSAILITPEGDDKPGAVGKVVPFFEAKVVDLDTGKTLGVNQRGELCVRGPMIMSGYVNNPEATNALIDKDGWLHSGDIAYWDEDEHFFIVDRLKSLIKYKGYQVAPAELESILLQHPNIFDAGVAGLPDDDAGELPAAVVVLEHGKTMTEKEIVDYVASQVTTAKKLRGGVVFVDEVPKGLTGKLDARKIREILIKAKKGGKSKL
Sequence of Nuclear receptor subfamily 1 group I member 3 (Homo sapiens) (Q14994 whole entry, looked up): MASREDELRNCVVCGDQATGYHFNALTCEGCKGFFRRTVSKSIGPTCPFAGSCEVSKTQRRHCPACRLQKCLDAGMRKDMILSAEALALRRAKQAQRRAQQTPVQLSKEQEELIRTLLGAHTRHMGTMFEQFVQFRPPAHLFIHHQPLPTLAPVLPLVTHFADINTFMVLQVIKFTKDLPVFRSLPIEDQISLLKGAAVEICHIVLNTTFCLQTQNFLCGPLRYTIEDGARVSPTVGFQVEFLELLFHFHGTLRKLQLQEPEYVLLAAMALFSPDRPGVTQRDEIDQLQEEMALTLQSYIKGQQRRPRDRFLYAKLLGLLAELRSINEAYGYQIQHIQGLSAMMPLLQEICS

On to `O=C1OC(=O)c2c(Cl)c(Cl)c(Cl)c(Cl)c21`, for which the Potency entry in assay [1], in assay [2], in [3], in assay [4], in assay [5] and in [6] was “inactive” throughout. Also, the Potency result in assay [7], in assay [8], in assay [9], in assay [10], in assay [11] and in assay [12] was “inactive” throughout. Further, the Potency result in assay [13] and in assay [14] was “inactive” each time.
For `Cc1ccc([N+](=O)[O-])cc1N`, the Potency entry in assay [1], in assay [2], in assay [3], in [4], in assay [5] and in assay [6] was “inactive” in each case. Moreover, the Potency result in assay [7], in [8], in [9], in [10], in assay [11] and in [14] was “inactive” each time.
On to `Cc1cc(C)c(O)c(C)c1`, for which the Potency entry in [1], in assay [2], in assay [3], in assay [4], in assay [5] and in [6] was “inactive” each time. Besides, the Potency entry in assay [7], in assay [8], in [9], in assay [10], in [11] and in [12] was “inactive” throughout. The Potency result in assay [13] and in assay [14] was “inactive” throughout.
Turning to `OC1CCCCC1`, the Potency result in [1], in assay [2], in assay [3], in assay [4], in [5] and in assay [6] was “inactive” in each case. Also, the Potency result in [7], in [8], in assay [9], in [10] and in [11] was “inactive” each time.
For `Brc1ccc(Oc2ccc(Br)cc2)cc1`, the Potency entry in [1], in assay [2], in [3], in assay [4], in [5] and in assay [6] was “inactive” throughout. The Potency result in [7], in [8], in assay [9], in assay [10], in assay [11] and in assay [14] was “inactive” throughout.
With `CC(C)=CCC/C(C)=C/C=O`, the Potency result in assay [1], in assay [2], in assay [3], in [4], in assay [5] and in assay [6] was “inactive” throughout. In addition, the Potency result in assay [7], in assay [8], in [9], in assay [10], in [11] and in assay [14] was “inactive” in each case.
For the compound `CCCCCCCCC(=O)O`, the Potency entry in [1], in assay [2], in [3], in assay [4], in [5] and in [6] was “inactive” in each case. The Potency result in assay [7], in assay [8], in assay [9], in assay [10], in assay [11] and in assay [14] was “inactive” in each case.
For the compound `Nc1nc(N)c2nc(-c3ccccc3)c(N)nc2n1`, the Potency entry in [1], in [2], in assay [3], in assay [17], in assay [18] and in assay [5] was “inactive” in each case. The Potency result in assay [7], in assay [8], in assay [9], in [10], in [11] and in [12] was “inactive” in each case. The Potency entry in assay [13] and in assay [14] was “inactive” throughout. Also, the Potency in assay [4] was 17.4 µM (active) and inactive; in assay [6], 40.4 µM (active) and 39.9 µM (active). Further, the outcome in assay [15] and in assay [16] was inactive.
In the case of `C=CC(C)(C)C`, the Potency entry in assay [1], in assay [2], in assay [3], in assay [4], in assay [5] and in assay [6] was “inactive” in each case. Also, the Potency result in [7], in assay [8], in [9], in [10], in assay [11] and in assay [12] was “inactive” throughout. Moreover, the Potency result in [13] and in assay [14] was “inactive” throughout.
As for `COCN(COC)c1nc(N(COC)COC)nc(N(COC)COC)n1`, the Potency entry in assay [1], in assay [2], in assay [3], in [4], in assay [5] and in assay [6] was “inactive” throughout. Also, the Potency result in assay [7], in assay [8], in [9], in assay [10], in assay [11] and in assay [12] was “inactive” in each case. For the same compound, the Potency result in assay [13] and in assay [14] was “inactive” in each case.
